# Only some compounds are listed: those with a hit (about 6.9% of all), similar ones and a draw of the others.
# Vif-A3G inh: inhibitors of Vif-APOBEC3G interaction. AID 602310. Potency, µM (series often up to 46.1 µM), hits mostly inhibitors. 410,000 compounds, 0.076% hits. HeLa A3G-eYFP + Vif (tagged APOBEC3G with the HIV-1 protein that degrades it), YFP fluorescence, overnight. Q9HC16; note: nearly all actives have a fitted effect of over 60% in size
# Target sequence (Q9HC16 whole entry, looked up): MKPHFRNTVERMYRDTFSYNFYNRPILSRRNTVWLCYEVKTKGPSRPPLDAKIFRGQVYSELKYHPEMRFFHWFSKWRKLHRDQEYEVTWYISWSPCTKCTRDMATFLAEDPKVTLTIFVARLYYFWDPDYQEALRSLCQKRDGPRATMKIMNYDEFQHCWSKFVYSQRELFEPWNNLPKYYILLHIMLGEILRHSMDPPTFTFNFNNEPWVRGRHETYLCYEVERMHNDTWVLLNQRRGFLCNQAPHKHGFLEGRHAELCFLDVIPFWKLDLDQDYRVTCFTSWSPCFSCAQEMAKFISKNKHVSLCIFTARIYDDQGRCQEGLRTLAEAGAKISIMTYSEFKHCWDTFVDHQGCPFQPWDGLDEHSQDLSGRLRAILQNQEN
#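 HeLa cells stably expressing Vif and C-terminally eYFP-tagged A3G, seeded overnight at 37 deg C, then exposed to compound by pintool overnight at 37 deg C. Rise in yellow fluorescence (Ex 488/Em 500-530, Acumen) marks blocked Vif-driven A3G degradation.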
# MCF10A rerep: DNA re-replication induction in MCF 10a cells; MCF 10A DNA re-replication, Hoechst nuclear intensity, 48 h; AID 624296; Potency, µM (titrated, usually from 46.1 µM), hits mostly activators; 350,000 compounds, 2.9% hits; note: nearly all actives have a fitted effect of over 50% in size
# Vif-A3F inh: Vif-A3F binding inhibition | Potency, µM (top dose mostly 46.1 µM) | 390,000 compounds, 0.2% hits | HeLa A3F-eYFP + Vif (tagged APOBEC3F with the HIV-1 protein that degrades it), YFP fluorescence increase; note: nearly all actives have a fitted effect of over 65% in size
#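 HeLa cells stably expressing A3F-eYFP plus Vif, plated and incubated overnight at 37 deg C, then exposed to compounds overnight at 37 deg C. Blocked degradation read as raised yellow fluorescence (Ex 488/Em 500-530).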
# IL1B secr inh: inflammasome signaling inhibition, IL-1 beta readout. activity change, % at 57.5 µM. AID 743279. THP-1 LPS/ATP IL-1B secretion, AlphaLISA, 16 h; hits give low values. 360,000 compounds, 4.7% hits; in the data active = activity change below about -50%; inconclusive = mostly about -30% to -49%
#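 Secreted IL-1B measured by AlphaLISA bead assay after 16 h compound exposure of THP-1 cells; compounds (final up to 57.5 uM) added 1 h before LPS (250 ng/mL) and ATP (1.25 mM) stimulation; lower signal means less secretion.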
# Giardia killer: kills Giardia lamblia; 340,000 compounds, 0.15% hits; activity change, % at 7.66 µM, hits read low; Giardia lamblia trophozoite viability; in the data active = activity change below about -80%; inconclusive = between about -30% and that limit;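 note: parasites exposed to compound for two days anaerobically before the ATP read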
#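 Killing of trophozoites was scored by loss of ATP luminescence after a 48 hrs anaerobic exposure to compounds at 37 deg C, using 100 cells per well.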
# SW480 rerep: induces DNA re-replication in SW480 colon adenocarcinoma cells | SW480 DNA re-replication, Hoechst DNA content imaging, 48 h | Potency, µM (top dose mostly 46.1 µM), actives largely listed as activators | 340,000 compounds, 1.8% hits; note: nearly all actives have a fitted effect of over 55% in size
#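 Hoechst fluorescence of nuclei (405 nm excitation, 500-530 nm emission) measured by plate-scanning imager after 48 hr compound exposure at 37 C; re-replication scored as increased number of nuclei with elevated intensity.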
# A number is an active result; n = inactive; u = inconclusive; x = no result given; [ ] = dose if it differs, or a comment. Unless noted, calls come from the whole dose curve; as a rule, active = well fitted curve in the direction sought with a large enough effect; inconclusive = small, poorly fitted or top-dose-only effect, or another doubt; inactive = no such curve, though single readings can be large; an effect the other way counts as inactive or inconclusive.
SMILES,Vif-A3G inh,MCF10A rerep,Vif-A3F inh,IL1B secr inh,Giardia killer,SW480 rerep
CC(C)CC(=O)NC(=S)N(Cc1ccccc1)Cc1ccccc1,n,n,25µM,n,n,n
Cn1c(/C=C/c2cccc([N+](=O)[O-])c2)c([N+](=O)[O-])c(=O)n(C)c1=O,n,u,n,-107.1,n,u
COc1ccc(C2CC(c3ccccc3OC(C)=O)=NN2C(C)=O)cc1 (centres undefined),n,n,n,n,n,16µM
CCS(=O)(=O)Nc1cc(-c2cn3ccc(C)cc3n2)ccc1C,n,x,n,x,x,x
OC(CN1CC=C(/C=C/c2ccc(Br)cc2)CC1)c1ccccc1 (centres undefined),n,n,n,-73,n,n
CC(C)CCNC(=O)CN1C(=O)c2cccnc2Sc2ccccc21,n,x,n,x,x,x
CCCn1c(=N)c(C(=O)NCc2cccnc2)cc2c(=O)n3ccccc3nc21,n,x,n,x,x,x
O=C1C=C(O)CC(c2ccc(Cl)cc2)C1 (centres undefined),n,n,n,n,n,n[9.22 µM]
COC(=O)Cn1c(C)c(/C=C/c2cc[n+](C)cc2)c2ccccc21,u,n,11.2µM,n,n,n
Cc1ccc(NS(=O)(=O)c2ccc3c(c2)N(C)CCO3)cc1,n,n,n,n,n,n
Cc1ccccc1Nc1nc(-c2ccccc2)c(C(=O)Nc2cccnc2)s1,n,23µM,n,u,n,u
Cc1cc(C(=O)NNc2ccc(C)c(C)c2)no1,n,16.4µM,n,n,n,u
COc1ccc(-c2nc(N)nc(C)c2Oc2ccccc2Br)c(O)c1,u,14.6µM,n,n,n,u
Cc1cc(C(=O)CCl)c(C)n1Cc1ccco1,u,u,n,-97,n,u
CCCCCC1CC(=O)NC1(C(=O)OCC)C(=O)OCC (centres undefined),n,n,n,-64,n,n
O=C(O)c1ccc(CNS(=O)(=O)c2ccc3ccccc3c2)cc1,n,n,n,n,n,n
CCc1ccc(OCc2ccc(C(=O)NCc3ccccn3)o2)cc1,n,n,n,n,n,n
C=CCNCCCCOc1cccc(Br)c1,n,n,n,-64.7,n,n
CCCn1c(NCc2ccc3c(c2)OCO3)nc2ccccc21,n,n,n,u,n,n
CCCCC1(Cc2ccc([N+](=O)[O-])cc2)C(=O)N(c2ccccc2)N(c2ccccc2)C1=O,n,u,n,-58,n,n
OC1(c2cccc(C(F)(F)F)c2)CCN(Cc2nnnn2Cc2ccccc2)CC1,n,n,n,-70,n,n
Cc1c(N=C2C=CC(=O)c3ccccc32)c(=O)n(-c2ccccc2)n1C,n,u,n,-115,n,u
CCOC(=O)c1sc(N/N=C/c2ccccc2)nc1C,n,u,n,n,n,u
COc1ccc(NC(=O)CSc2nc(-c3cccs3)cc(C(F)(F)F)n2)c(OC)c1,n,x,n,x,x,x
O=C1c2cccc3c(N4CCCCC4)ccc(c23)C(=O)N1c1ccccn1,n,n,u,n,n,n
SMILES,Vif-A3G inh,MCF10A rerep,Vif-A3F inh,IL1B secr inh,Giardia killer,SW480 rerep
COc1cccc(C(=O)Oc2ccccc2/C=C\C(=O)c2cc3ccccc3o2)c1,u,0.58µM,n,-95,n,u
Cc1ccc2c(=O)cc(C(=O)Nc3ccc(S(=O)(=O)Nc4onc(C)c4C)cc3)oc2c1C,n,x,n,x,x,x
Cc1ccc(S(=O)(=O)Nc2ccc(-c3ccc(N4CCCCCC4)nn3)cc2)cc1C,n,x,n,x,x,x
COc1cc(OC)cc(-c2nnc(SCc3c(F)cccc3Cl)o2)c1,n,n,n,-60,n,n
N#Cc1cc(Oc2cccc3cccnc23)c(-n2nnc3ccccc32)cc1C#N,u,14µM,u,-59,n,u
Cc1ccc(-n2ncc(C(=O)NCCc3ccccc3)c2C2CCN(C(=O)OC(C)(C)C)CC2)c(C)c1,n,x,n,x,x,x
CCOC(=O)/C(C#N)=C/Nc1cc(C(=O)OCC)cc2c(OC)c(OC)ccc12,n,2.6µM,n,n,n,23µM
COc1ccc(-c2cc(C(F)(F)F)nc(SCC(=O)NCCc3ccc(OC)c(OC)c3)n2)cc1,n,x,n,x,x,x
O=C(NCCCSc1ccccc1)c1cccnc1,n,n,n,n,n,n
CCn1c(=O)cc(SCC(=O)N2CCCCC2)c2ccccc21,n,n,n,n,n,n
COCCCNCCOCCOc1ccc(Cl)cc1C(C)(C)C,n,18.4µM,n,n,n,u
O=C(CSc1nc2c([nH]c3ccccc32)c(=O)n1-c1ccccc1)Nc1ccc2c(c1)OCO2,n,x,n,x,x,x
N#CCCn1cc(CNCc2cccnc2)c(-c2ccccc2)n1,n,x,x,x,n,x
NS(=O)(=O)c1ccc(N=Nc2c(O)ccc3ccccc23)cc1,n,n,n,n,n,n
CCc1cccc2c(-c3csc(=NC)n3C)c[nH]c12,n,n,n,-73,n,u
Cc1[nH]n(-c2ccccc2)c(=O)c1/C=N/NC(=O)c1cccc([N+](=O)[O-])c1,n,u,n,n,n,3.66µM
NCCNC(=O)c1ccc(Cl)cn1,x,n,x,x,x,n
CN(C(=O)c1cc(-c2ccccc2O)on1)c1ccccc1,n,x,n,x,x,x
Cc1cc(C)c(/C=C/c2onc(C)c2S(=O)(=O)N2CCC(C(=O)Nc3ccc(Cl)c(C(F)(F)F)c3)CC2)c(C)c1,n,x,n,x,x,x
c1ccc(-c2ccccc2OCCOCCN2CCc3ccccc3C2)cc1,n,u,n,-75.1,n,n
CNC(=O)COc1ccc(NC(=O)CCn2nc(-c3ccc(C)cc3)c3ccccc3c2=O)cc1,n,x,n,x,x,x
COc1ccc(NC(=O)c2cc3nc(-c4ccc(C)c(C)c4)cc(C(F)(F)F)n3n2)cc1,n,x,n,x,x,x
COc1ccc(Cl)cc1C(=O)NCc1nc(-c2cccc(C)c2)no1,n,x,n,x,x,x
Cc1cc(NC2CCCCC2)nc2ccccc12,n,n,n,-91,n,n
Cc1cc(NC(=O)N2CC=C(c3c[nH]c4ccccc34)CC2)ccc1Br,u,x,22µM,x,x,x
O=C(Cn1c2ccccc2c(=O)c2ccccc21)Nc1ccccc1F,n,u,n,n,n,x
COc1ccc(S(=O)(=O)N2CCN(c3cc(-c4ccccc4)nc4ncnn34)CC2)cc1,n,n,n,-69,n,n

# Source: PubChem BioAssay
